Only some compounds are listed: those with a hit (about 5.7% of all), similar ones and a draw of the others.
VP16 counter: VP16 counterscreen qHTS for inhibitors of ROR gamma transcriptional activity; Drosophila S2 Gal4-VP16 UAS-luciferase, luminescence, 20 h; Potency, µM (highest dose often 53.6 µM), without a hit: top-dose activity, negative = inhibition, hits mostly inhibitors; 3.5% of 310,000 active;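 note: Gal4-VP16 expression switched on by copper sulfate through the metallothionein promoter; nearly all actives have a fitted effect of over 50% in size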
B2AR arrestin: qHTS assay of beta-arrestin-biased ligands of beta2-adrenergic receptor; beta-arrestin recruitment to beta2AR, cell-based reporter; Potency, µM (titrated, usually from 46.1 µM), without a hit: at the top dose activation, most hits filed as activators; 0.02% of 330,000 active; AID 492947, 2010;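 note: 0% = DMSO controls and full agonism = EC100 isoproterenol or metaproterenol; nearly all actives have a fitted effect of over 65% in size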
NPSR antag: qHTS Assay for Antagonists of the Neuropeptide S Receptor: cAMP Signal Transduction | CHO-NPSR cells, cAMP TR-FRET, antagonist mode | 1% of 220,000 active | Potency, µM (doses to about 38.3 µM), for the others: at the highest dose activity change, negative = inhibition, actives largely listed as inhibitors | Q6W5P4 | AID 1461, 2008; note: nearly all actives have a fitted effect of over 50% in size
Target sequence (Q6W5P4 whole entry, looked up): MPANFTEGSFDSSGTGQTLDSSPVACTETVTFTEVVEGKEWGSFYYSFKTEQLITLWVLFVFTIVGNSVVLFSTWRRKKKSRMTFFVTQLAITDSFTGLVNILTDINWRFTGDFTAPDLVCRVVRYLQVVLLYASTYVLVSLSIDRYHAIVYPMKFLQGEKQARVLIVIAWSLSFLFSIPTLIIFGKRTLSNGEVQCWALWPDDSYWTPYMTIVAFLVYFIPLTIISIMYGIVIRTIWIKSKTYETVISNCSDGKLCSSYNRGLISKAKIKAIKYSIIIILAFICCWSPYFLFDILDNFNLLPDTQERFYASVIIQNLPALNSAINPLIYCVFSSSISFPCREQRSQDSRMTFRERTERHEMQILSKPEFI
RORgamma inh: qHTS for inhibitors of ROR gamma transcriptional activity | Drosophila S2 Gal4-RORgamma UAS-luciferase reporter, 20 h | 5.4% of 310,000 active | Nuclear receptor ROR-gamma (Mus musculus), P51450 | AID 2551, 2010 | Potency, µM (titrated, usually from 53.6 µM), without a hit: at the highest dose activity change, negative = inhibition, most hits filed as inhibitors; note: nearly all actives have a fitted effect of over 60% in size
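ROR gamma transcriptional activity was tracked as Gal4-UAS luciferase output in stably transfected Drosophila Schneider cells, with compound added 1 hr before 700 uM copper sulfate induction and a 20 hr ambient-temperature incubation.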
* = called active by the depositor; u = inconclusive; x = no result given; ! = a repeat was not active; [ ] = another dose, or the depositor's remark. Calls come from the whole dose curve; as a rule, active = well fitted curve in the direction sought with a large enough effect; inconclusive = small, poorly fitted or top-dose-only effect, or another doubt; inactive = no such curve, though single readings can be large; an effect the other way counts as inactive or inconclusive. Unless noted, % is set by controls: 0 for no effect and ±100 for the full control effect; potency is the fitted concentration of half-maximal effect.

SMILES	VP16 counter	B2AR arrestin	NPSR antag	RORgamma inh
CN1CCN(c2ccc(Nc3c4ccccc4nc4ccccc34)cc2)CC1	10µM*	x	x	-44%
COc1ccc(C(O)C2=CCCC2=O)cc1 (stereo unspecified)	-9%	x	x	13%
Cc1ccc(C2CC2C(=O)NNC(=S)Nc2cccc(Cl)c2)cc1 (stereo unspecified)	-5%	0%	-3%	-26%
Cn1c(O)c(N=NC(N)=S)c2ccccc21	3.2µM*	x	x	1.1µM*
C=CCn1c(O)c(N=NC(=S)Nc2ccccc2C)c2cc(S(=O)(=O)N3CCOCC3)ccc21	2µM*	u	-26%	0.5µM*
c1ccc(OCc2nnc(-c3ccccc3)o2)cc1	5%	0%	0%	5%
CC1=CN2C(=N)/C(=C/c3ccc(Sc4ccc(Cl)cc4)o3)C(=O)N=C2S1	4.5µM*	0%	-25%	u
O=C(CC1SC(=NCCc2ccccc2)N(/N=C/c2cccs2)C1=O)Nc1ccc(Cl)cc1 (stereo unspecified)	0.79µM*	9%	-42%	0.5µM*
Cc1cc(=O)[nH]c(N2CCCNCC2)n1	-1%	0%	x	14%
COc1ccc(CNc2nc3ccccc3n2CCN2CCOCC2)cc1	-3%	0%	2%[46.1 µM]	-9%
Cc1ccsc1/C=N/NC(=O)c1ccccn1	u	0%	-8%	-7%[10 µM]
Cc1ccc(CSc2nnc(SCC(=O)N/N=C/c3ccc(C(=O)O)cc3)s2)cc1	u	-1%	6%	5.6µM*
S=C(NCC1(c2ccccc2)CCCC1)Nc1ccccc1	6.3µM*	1%	x	1.6µM*
CCOc1ccc(NC(=S)N(CCOC)C(C)c2ccco2)cc1 (stereo unspecified)	u	0%	-7%	8.9µM*
CCNc1nc2ccccc2[nH]1	-10%	0%	0%[46.1 µM]	-5%
C=CCn1c(NC(=O)c2ccco2)nc2ccccc21	3.5µM*	-1%	x	4µM*
Cc1cccc(-n2c(O)c(/C=N/NC(=O)c3ccccc3Cl)c3ccccc3c2=O)n1	4.5µM*	-1%	-15%	6.3µM*
Cc1ccc(C(=O)CC(=O)c2ccccc2)cc1	u	0%	x	11µM*
Cc1cccc(NC(=O)C(=O)NNC(=O)c2ccc(C(C)(C)C)cc2)c1	10µM*	0%	x	u
CCCC(c1nnnn1C1CCCC1)N1CCN(C(=O)c2ccco2)CC1 (stereo unspecified)	-3%	0%	13µM*	-5%
COc1ccc2c(c1)OC(=O)CC2c1ccccc1C (stereo unspecified)	-2%[96.6 µM]	x	x	-11%[96.6 µM]
CCOCCCNC(=S)NC1CC2CCC(C1)N2Cc1ccccc1 (stereo unspecified)	4%	0%	10%	-31%
Oc1ccc2ccccc2c1/C=N/Nc1ccccc1	u	0%	1%	u
O=C(N/N=C/C=C/c1ccc([N+](=O)[O-])cc1)C1COc2ccccc2O1 (stereo unspecified)	11µM*	-1%	-8%	10µM*
CN1CCN(S(=O)(=O)c2ccc(NC(=O)c3ccccc3Cl)cc2)CC1	-4%	0%	x	5%
SMILES	VP16 counter	B2AR arrestin	NPSR antag	RORgamma inh
COc1ccc(/C=N/NC(=O)C2C3CCCCC32)cc1OC (stereo unspecified)	12%	0%	12%	1%
CCCCCCCCCCCCCCCC(=O)NCCCC(=O)O	-11%	x	x	38%
O=C(N/N=C/c1cccc2ccccc12)c1cccnc1	20%	0%	x	-4%
CN[C@@H]1[C@H](O[C@H]2[C@@H](O[C@@H]3[C@@H](O)[C@@H](O)[C@@H](N=C(N)N)[C@@H](O)[C@@H]3N=C(N)N)O[C@@H](C)[C@]2(O)CO)O[C@H](CO)[C@@H](O)[C@@H]1O	1%[17 µM]	x	x	8%[16.9 µM]
CC(C)(C)C(=O)Nc1cccc(-c2nc3ccccc3c(=O)o2)c1	u	0%	-6%[46.1 µM]	14µM*
C#CCn1c(=O)c2c(nc(/C=C/c3cccc(OC)c3)n2C)n(CCCOP(=O)(O)O)c1=O	-4%	x	x	-3%
COc1cc2c(cc1NC(=O)COC(=O)CNS(=O)(=O)c1ccc(C)cc1)oc1ccccc12	4µM*	0%	-14%	11µM*

Source: PubChem BioAssay
